This is part of a sample that, as a whole, favours compounds with a hit. Of some 79,000 tested, about 15% had one in any assay. A number with no mark means an inactive call. Active and inactive are the calls of the source. No stated cut-off is given here; in the data, active means growth inhibition above about 70%; inactive means the rest.

The nature of assay [1]: NCI Yeast Anticancer Drug Screen. Data for the rad50 strain (AID 155).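 Further: 0% = growth of vehicle-only cultures of the same strain.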 As to conditions: S. cerevisiae rad50 strain growth inhibition, active compounds read high. The procedure, abridged: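 Cells are treated with compound, grown, and their growth is then scored against vehicle-only cultures of the same repair-deficient yeast strain.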
Assay [2] can be described thus: NCI Yeast Anticancer Drug Screen. Data for the mec2-1 strain (AID 157). As to conditions: S. cerevisiae mec2-1 strain, active compounds read high. In outline:
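Vehicle-treated cultures served as reference for growth inhibition of compound-exposed mec2-1 yeast.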

A short description of assay [3]: NCI Yeast Anticancer Drug Screen. Data for the sgs1 mgt1 strain (AID 161).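 Further: 0% = growth of cultures given vehicle only.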 As to conditions: S. cerevisiae sgs1 mgt1 strain, active compounds read high. In outline: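 Inhibition of yeast growth, normalised to vehicle-treated controls, is reported for a strain bearing genetic alterations in DNA damage repair.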
Assay [4] can be described thus: NCI Yeast Anticancer Drug Screen. Data for the cln2 rad14 strain (AID 165).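 Further: 0% = growth equal to vehicle treated cultures.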 As to conditions: S. cerevisiae cln2 rad14 strain, active compounds read high. The procedure, abridged: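 Each compound was tested on cln2 rad14 yeast. Inhibition of growth was calculated against vehicle-exposed controls.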
Assay [5] is described as follows: NCI Yeast Anticancer Drug Screen. Data for the bub3 strain (AID 167). As to conditions: S. cerevisiae bub3 mutant strain, active compounds read high. In outline: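 Part of a panel of yeast mutants defective in DNA damage repair or cell cycle regulation. Each strain is grown with compound, and inhibition is calculated relative to solvent-treated cultures.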
A short description of assay [6]: NCI Yeast Anticancer Drug Screen. Data for the mlh1 rad18 strain (AID 175). As to conditions: S. cerevisiae mlh1 rad18 strain growth inhibition, active compounds read high. In outline:
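Vehicle-treated cultures served as the reference for growth inhibition in a yeast strain carrying DNA damage repair alterations exposed to each compound.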

The mark [7] stands for this setting: at 5.0 µM (retest, dose inferred, filed as 0.5).
The mark [8] stands for this setting: at 50.0 µM (retest, dose inferred, filed as 5.0).

Take `O=C(Nc1ccccc1)OC1CCCC1`: the growth inhibition in assay [1] (setting [7]) is 19%; in assay [1] (setting [8]), 94% (active); in assay [1] (at 50.0 µM), 85.5% (active); in assay [2] (setting [7]), 11%; in assay [2] (setting [8]), 88% (active); in assay [2] (at 50.0 µM) it was 11.8%. The growth inhibition in assay [3] (setting [7]) was 12%; in assay [3] (setting [8]), 92% (active); in assay [3] (at 50.0 µM), 81.2% (active); in assay [4] (setting [7]) it was 8%; in assay [4] (setting [8]) it was 28%; in assay [4] (at 50.0 µM) it was -3.85%. Besides, the growth inhibition in assay [5] (setting [7]) was 6%; in assay [5] (setting [8]), 90% (active); in assay [5] (at 50.0 µM) it was 50.1%; in assay [6] (setting [7]), 12%; in assay [6] (setting [8]) it was 94% (active); in assay [6] (at 50.0 µM), 82.8% (active).
As for `C/C(=N\NC(=S)N1CCC(O)CC1)c1ccccn1`, the growth inhibition in assay [1] (setting [7]) is 14%; in assay [1] (setting [8]) it was 93% (active); in assay [1] (at 50.0 µM), 99% (active); in assay [2] (setting [7]), 14%; in assay [2] (setting [8]), 94% (active); in assay [2] (at 50.0 µM) it was 99.5% (active). Besides, the growth inhibition in assay [3] (setting [7]) was 40%; in assay [3] (setting [8]), 99% (active); in assay [3] (at 50.0 µM), 99.2% (active); in assay [4] (setting [7]), 16%; in assay [4] (setting [8]), 95% (active); in assay [4] (at 50.0 µM), 98.2% (active). In addition, the growth inhibition in assay [5] (setting [7]) is 39%; in assay [5] (setting [8]) it was 97% (active); in assay [5] (at 50.0 µM), 98.8% (active); in assay [6] (setting [7]), 28%; in assay [6] (setting [8]), 98% (active); in assay [6] (at 50.0 µM), 98.8% (active).
For `CO[C@H]1C[C@@H]2CC[C@@H](C)[C@@](O)(O2)C(=O)C(=O)N2CCCC[C@H]2C(=O)O[C@H]([C@H](C)C[C@@H]2CC[C@@H](OC(=O)C(C)(CO)CO)[C@H](OC)C2)CC(=O)[C@H](C)/C=C(\C)[C@@H](O)[C@@H](OC)C(=O)[C@H](C)C[C@H](C)/C=C/C=C/C=C/1C`, the growth inhibition was 98% (active) in assay [1] (setting [7]); 97% (active) in assay [1] (setting [8]); 82.5% (active) in assay [1] (at 50.0 µM); 99% (active) in assay [2] (setting [7]); 98% (active) in assay [2] (setting [8]); 86.8% (active) in assay [2] (at 50.0 µM). Besides, the growth inhibition in assay [3] (setting [7]) is 98% (active); in assay [3] (setting [8]) it was 98% (active); in assay [3] (at 50.0 µM), 87.3% (active); in assay [4] (setting [7]) it was 93% (active); in assay [4] (setting [8]), 88% (active); in assay [4] (at 50.0 µM), 88% (active). Also, the growth inhibition was 97% (active) in assay [5] (setting [7]); 96% (active) in assay [5] (setting [8]); 89.5% (active) in assay [5] (at 50.0 µM); 98% (active) in assay [6] (setting [7]); 97% (active) in assay [6] (setting [8]); 89.5% (active) in assay [6] (at 50.0 µM).
With `Oc1ccc[nH]c1=S`, the growth inhibition is 19% in assay [1] (setting [7]); 18% in assay [1] (setting [8]); 18.4% in assay [1] (at 50.0 µM); 6% in assay [2] (setting [7]); 12% in assay [2] (setting [8]); 12.2% in assay [2] (at 50.0 µM). Also, the growth inhibition in assay [3] (setting [7]) was 3%; in assay [3] (setting [8]) it was -34%; in assay [3] (at 50.0 µM) it was 85.2% (active); in assay [4] (setting [7]), 8%; in assay [4] (setting [8]) it was -4%; in assay [4] (at 50.0 µM), -8.7%. Further, the growth inhibition in assay [5] (setting [7]) is 13%; in assay [5] (setting [8]) it was -2%; in assay [5] (at 50.0 µM) it was 74.5% (active); in assay [6] (setting [7]), 23%; in assay [6] (setting [8]), 12%; in assay [6] (at 50.0 µM) it was 90.9% (active).
`CCCCCCCCN/N=C(/C)CCCCCO`: the growth inhibition in assay [1] (setting [7]) was -6%; in assay [1] (setting [8]) it was 4%; in assay [1] (at 50.0 µM), -14.2%; in assay [2] (setting [7]), 4%; in assay [2] (setting [8]) it was 9%; in assay [2] (at 50.0 µM), -11.8%. Also, the growth inhibition in assay [3] (setting [7]) was 1%; in assay [3] (setting [8]), 1%; in assay [3] (at 50.0 µM), -12.7%; in assay [4] (setting [7]) it was -67%; in assay [4] (setting [8]), -2%; in assay [4] (at 50.0 µM), 22.8%. In addition, the growth inhibition is 1% in assay [5] (setting [7]); -80% in assay [5] (setting [8]); 15.9% in assay [5] (at 50.0 µM); -1% in assay [6] (setting [7]); -12% in assay [6] (setting [8]); -23.6% in assay [6] (at 50.0 µM).
With `O=C1OC(c2cccc(Cl)c2)=N/C1=C\C=C/c1ccccc1`, the growth inhibition in assay [1] (setting [7]) was -3%; in assay [1] (setting [8]) it was -10%; in assay [1] (at 50.0 µM), 14.1%; in assay [2] (setting [7]) it was -27%; in assay [2] (setting [8]), -15%; in assay [2] (at 50.0 µM), -7.9%. Moreover, the growth inhibition in assay [3] (setting [7]) is -8%; in assay [3] (setting [8]), 1%; in assay [3] (at 50.0 µM) it was 17.6%; in assay [4] (setting [7]) it was 19%; in assay [4] (setting [8]), 21%; in assay [4] (at 50.0 µM), 11.8%. Also, the growth inhibition in assay [5] (setting [7]) is -1%; in assay [5] (setting [8]), -10%; in assay [5] (at 50.0 µM) it was 11.9%; in assay [6] (setting [7]), -16%; in assay [6] (setting [8]) it was -39%; in assay [6] (at 50.0 µM) it was 3.9%.
Regarding `CCCCNC(=O)OCCN=C1c2ccccc2C(Br)C(Br)c2ccccc21` (configuration not stated), the growth inhibition in assay [1] (setting [7]) was 5%; in assay [1] (setting [8]), 37%; in assay [1] (at 50.0 µM) it was 98.4% (active); in assay [2] (setting [7]) it was 2%; in assay [2] (setting [8]), 23%; in assay [2] (at 50.0 µM) it was 98.5% (active). Moreover, the growth inhibition in assay [3] (setting [7]) is -5%; in assay [3] (setting [8]) it was 21%; in assay [3] (at 50.0 µM) it was 97.3% (active); in assay [4] (setting [7]) it was 7%; in assay [4] (setting [8]) it was 20%; in assay [4] (at 50.0 µM), 97.8% (active). Further, the growth inhibition is 9% in assay [5] (setting [7]); 28% in assay [5] (setting [8]); 97.8% (active) in assay [5] (at 50.0 µM); 13% in assay [6] (setting [7]); 74% (active) in assay [6] (setting [8]); 98.5% (active) in assay [6] (at 50.0 µM).
For the compound `CC1(C)CC[C@]2(C(=O)O)[C@H](O)C[C@]3(C)C(=CC[C@@H]4[C@@]5(C)CC[C@H](OC6OCC(O)C(O)C6OC6OCC(O)C(O)C6OC6OCC(O)C(O)C6O)C(C)(C)[C@@H]5CC[C@]43C)[C@@H]2C1` (some centres not stated), the growth inhibition is 5% in assay [1] (setting [7]); 7% in assay [1] (setting [8]); 51.9% in assay [1] (at 50.0 µM); 12% in assay [2] (setting [7]); 54% in assay [2] (setting [8]); 57.1% in assay [2] (at 50.0 µM). Moreover, the growth inhibition was 8% in assay [3] (setting [7]); 33% in assay [3] (setting [8]); -13.4% in assay [3] (at 50.0 µM); 14% in assay [4] (setting [7]); 100% (active) in assay [4] (setting [8]); 54% in assay [4] (at 50.0 µM). Further, the growth inhibition in assay [5] (setting [7]) was 14%; in assay [5] (setting [8]), 100% (active); in assay [5] (at 50.0 µM) it was 48.8%; in assay [6] (setting [7]), 5%; in assay [6] (setting [8]) it was 53%; in assay [6] (at 50.0 µM), 52%.
With `CC/C(=C(\CC)c1ccc(OCCN2CCOCC2)cc1)c1ccc(OCCN2CCOCC2)cc1`, the growth inhibition is 47% in assay [1] (setting [7]); 63% in assay [1] (setting [8]); 82.8% (active) in assay [1] (at 50.0 µM); 36% in assay [2] (setting [7]); 62% in assay [2] (setting [8]); 70.5% (active) in assay [2] (at 50.0 µM). Besides, the growth inhibition in assay [3] (setting [7]) is 67%; in assay [3] (setting [8]), 88% (active); in assay [3] (at 50.0 µM) it was 89% (active); in assay [4] (setting [7]), 62%; in assay [4] (setting [8]), 64%; in assay [4] (at 50.0 µM) it was 83.5% (active). For the same compound, the growth inhibition was 59% in assay [5] (setting [7]); 68% in assay [5] (setting [8]); 79.9% (active) in assay [5] (at 50.0 µM); 30% in assay [6] (setting [7]); 72% (active) in assay [6] (setting [8]); 87.8% (active) in assay [6] (at 50.0 µM).

For the origin of these results see PubChem BioAssay (NCI).
